Reference: PubChem BioAssay AID651742 (Broad Institute, 2012)
About 780 (14%) of roughly 5,600 compounds were called active. About 3% were inconclusive and are not listed.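 How the source made its calls: active means mean signal decrease across replicates above about 35% based on untreated-well scatter, with enough replicates individually passing (limit read from the data); inconclusive means no rule stated though some were filed; inactive means the rest.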 The list is a sample of the results.

Test: NIH3T3 cell viability loss – cherry-pick, single point, cytotoxicity control for T. cruzi proliferation inhibitor project, confirmation (AID 651742);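 further: 0% = median of neutral control wells and 100% = median of positive control wells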
Conditions: NIH/3T3 viability, CellTiter-Glo ATP luminescence, 90 h; at 8.35 µM; stronger effect = higher value

| SMILES | cytotoxicity (signal decrease) |
| --- | --- |
| C[C@H]1CCCCO[C@H](CN(C)Cc2ccccc2)[C@@H](C)CN([C@@H](C)CO)C(=O)c2cc(NC(=O)c3ccccc3)ccc2O1 | -15.3% (inactive) |
| C[C@@H]1CN([C@H](C)CO)C(=O)c2cc(-c3cncnc3)cnc2O[C@H]1CN(C)C(=O)Nc1ccc2c(c1)OCO2 | -12.9% (inactive) |
| O=C(Nc1ccccc1)N1CCCCN2[C@H](CO)[C@@H](c3ccc(C#Cc4ccccn4)cc3)[C@H]2C1 | 1.29% (inactive) |
| C[C@@H]1CCCCO[C@@H](CN(C)C(=O)Nc2ccc(F)cc2)[C@H](C)CN([C@H](C)CO)C(=O)c2cc(NC(=O)Nc3cccc4ccccc34)ccc2O1 | 1.18% (inactive) |
| C[C@H]1CN([C@@H](C)CO)C(=O)Cc2cc(NC(=O)Cc3cn(C)c4ccccc34)ccc2O[C@@H]1CN(C)Cc1ccc(C(F)(F)F)cc1 | 7.48% (inactive) |
| O=C(C1CC1)N1CCCCN2[C@H](CO)[C@H](c3ccc(-c4cccc(F)c4)cc3)[C@H]2C1 | 2.61% (inactive) |
| C[C@@H]1CN([C@@H](C)CO)S(=O)(=O)c2ccc(C#Cc3ccc(F)cc3)cc2O[C@H]1CN(C)S(C)(=O)=O | 25.6% (inactive) |
| Cc1ccc(S(=O)(=O)N(C)C[C@@H]2OCCCC[C@@H](C)Oc3ccc(NS(=O)(=O)c4ccc(F)cc4)cc3C(=O)N([C@H](C)CO)C[C@H]2C)cc1 | -0.859% (inactive) |
| CNC[C@@H]1Oc2cc(C#CCC3CCCC3)ccc2S(=O)(=O)N([C@H](C)CO)C[C@H]1C | -4.17% (inactive) |
| C[C@H](CO)N1C[C@H](C)[C@H](CN(C)Cc2ccc(C(F)(F)F)cc2)Oc2ccc(NS(=O)(=O)c3ccc(Cl)cc3)cc2C1=O | 8.98% (inactive) |
| O=C(c1cccc(F)c1)N1CCCCN2[C@H](CO)[C@H](c3ccc(-c4ccncc4)cc3)[C@H]2C1 | -11.1% (inactive) |
| COc1ccc(NC(=O)N2CC[C@@H]3[C@@H](CO)N(C)c4ccc(-c5cccc(F)c5)cc4[C@@H]32)cc1 | 1.1% (inactive) |
| C[C@H](CO)N1C[C@H](C)[C@@H](CN(C)Cc2ccc(C(=O)Nc3ccccc3N)cc2)Oc2c(NC(=O)c3ccc(-c4nccs4)cc3)cccc2C1=O | -13.6% (inactive) |
| C[C@H]1CCCCO[C@H](CN(C)S(=O)(=O)c2ccc(Cl)cc2)[C@@H](C)CN([C@@H](C)CO)C(=O)c2cc(NC(=O)Nc3ccc4c(c3)OCO4)ccc2O1 | 6.45% (inactive) |
| COc1ccc(NC(=O)Nc2ccc3c(c2)C(=O)N([C@H](C)CO)C[C@@H](C)[C@H](CN(C)Cc2ccc(Cl)c(Cl)c2)OCCCC[C@@H](C)O3)cc1 | -14.8% (inactive) |
| O=C(c1ccc(F)cc1)N1CCCCN2[C@H](C1)[C@@H](c1ccc(C#CC3(O)CCCC3)cc1)[C@@H]2CO | 2.43% (inactive) |
| C[C@@H]1CCCCO[C@H](CN(C)Cc2ccccc2)[C@@H](C)CN([C@@H](C)CO)C(=O)c2cc(NC(=O)Nc3ccc(F)cc3)ccc2O1 | 27.1% (inactive) |
| C[C@H](CO)N1C[C@H](C)[C@H](CN(C)C(=O)C2CCCCC2)Oc2ncc(C#Cc3cccc(F)c3)cc2C1=O | 25.3% (inactive) |
| C[C@@H]1CCCCO[C@@H](CN(C)CC2CC2)[C@H](C)CN([C@H](C)CO)C(=O)c2cc(NC(=O)C3CCCCC3)ccc2O1 | -17.8% (inactive) |

| SMILES | cytotoxicity (signal decrease) |
| --- | --- |
| COc1ccc(C#Cc2cnc3c(c2)C(=O)N([C@@H](C)CO)C[C@H](C)[C@@H](CN(C)C(C)=O)O3)cc1 | -3.17% (inactive) |
| CN1C(=O)c2cc(NC(=O)c3cnccn3)ccc2OC[C@@H]2O[C@H](CC(=O)N[C@@H]3CCN(Cc4ccccc4)C3)CC[C@@H]21 | -18.7% (inactive) |
| C[C@@H]1CN([C@@H](C)CO)S(=O)(=O)c2ccc(-c3ccncc3)cc2O[C@@H]1CN(C)C(=O)Nc1ccc(F)cc1 | -4.35% (inactive) |
| O=C(NCC1CCCCC1)[C@H]1[C@H](CO)[C@H]2Cn3c(cccc3=O)[C@H]2N1C(=O)CC1CC1 | 0.341% (inactive) |
| C[C@H](CO)N1C[C@H](C)[C@H](CN(C)Cc2ccncc2)Oc2cc(-c3ccncc3)ccc2S1(=O)=O | 19.9% (inactive) |
| C[C@@H]1CN([C@@H](C)CO)S(=O)(=O)c2ccc(/C=C/c3ccccc3)cc2O[C@H]1CN(C)Cc1ccccc1 | 21.8% (inactive) |
| C[C@H]1CN([C@@H](C)CO)C(=O)c2cccc(NS(=O)(=O)c3cn(C)cn3)c2O[C@@H]1CN(C)CC1CCCCC1 | -8.55% (inactive) |
| C/C=C/c1ccc([C@H]2[C@@H](CNC(C)C)N(c3nc(CC)cs3)[C@H]2CO)cc1 | 7.64% (inactive) |
| O=S(=O)(c1ccccc1)N1CC[C@@H]2[C@@H](CO)Nc3ccc(C#Cc4cccc(F)c4)cc3[C@@H]21 | 33% (inactive) |
| Cc1ccc(S(=O)(=O)N(C)C[C@@H]2Oc3c(NC(=O)c4nc5ccccc5s4)cccc3C(=O)N([C@H](C)CO)C[C@@H]2C)cc1 | 23.6% (inactive) |
| C[C@@H]1CN([C@H](C)CO)C(=O)CCCn2nncc2CO[C@@H]1CN(C)Cc1ccc(C(=O)Nc2ccccc2N)cc1 | 14.8% (inactive) |
| C[C@@H]1CN([C@H](C)CO)S(=O)(=O)c2ccc(C#C[C@@H](C)O)cc2O[C@@H]1CN(C)Cc1ccc(-c2ccccc2)cc1 | 14.4% (inactive) |
| CC(=O)N(C)C[C@@H]1[C@@H](c2ccc(-c3ccccc3F)cc2)[C@@H](CO)N1C(C)=O | 0.445% (inactive) |
| CCCC#Cc1ccc2c(c1)O[C@H](CN(C)C(=O)CC)[C@@H](C)CN([C@H](C)CO)S2(=O)=O | 17.5% (inactive) |
| COCC#Cc1ccc([C@@H]2[C@H](CO)N3CCCCN(C(=O)CN(C)C)C[C@@H]23)cc1 | -18.1% (inactive) |
| CNC[C@H]1OCCCC[C@H](C)Oc2ccc(NC(=O)Nc3c(C)noc3C)cc2C(=O)N([C@H](C)CO)C[C@H]1C | 6.78% (inactive) |
| CN(C)CC#Cc1ccc([C@H]2[C@H]3CN(S(=O)(=O)c4ccccc4F)CCCCN3[C@H]2CO)cc1 | 20.2% (inactive) |
| COc1ccc(S(=O)(=O)Nc2ccc3c(c2)C(=O)N([C@H](C)CO)C[C@H](C)[C@H](CN(C)Cc2ccc(C(F)(F)F)cc2)O3)cc1 | 29% (inactive) |
| C[C@@H]1CCCCO[C@@H](CN(C)S(=O)(=O)c2ccc(Cl)cc2)[C@H](C)CN([C@@H](C)CO)C(=O)c2cc(NC(=O)Cc3ccccc3)ccc2O1 | 0.0515% (inactive) |

| SMILES | cytotoxicity (signal decrease) |
| --- | --- |
| C[C@H](CO)N1C[C@H](C)[C@H](CN(C)Cc2ccc(-c3ccccc3)cc2)Oc2ccc(NC(=O)Nc3ccc(F)cc3)cc2CC1=O | 43.5% (active) |
| C[C@H]1CCCCO[C@@H](CN(C)S(=O)(=O)c2cccs2)[C@@H](C)CN([C@@H](C)CO)C(=O)c2cc(NS(=O)(=O)c3ccc(Cl)cc3)ccc2O1 | 5.91% (inactive) |
| C[C@@H]1CN([C@@H](C)CO)S(=O)(=O)c2ccc(C#Cc3ccccc3)cc2O[C@@H]1CN(C)C(=O)Nc1ccccc1 | 11.7% (inactive) |
| C[C@@H]1CCCCO[C@H](CN(C)S(=O)(=O)c2ccc(Cl)cc2)[C@H](C)CN([C@@H](C)CO)C(=O)c2cc(NS(=O)(=O)c3cccs3)ccc2O1 | -18.8% (inactive) |
| CC(C)CC#Cc1ccc2c(c1)O[C@H](CN(C)Cc1cccnc1)[C@H](C)CN([C@@H](C)CO)S2(=O)=O | 65.8% (active) |
| COc1ccc(C#Cc2ccc([C@@H]3[C@@H](CO)N4CCCCN(C(=O)c5ccncc5)C[C@@H]34)cc2)cc1 | 22.3% (inactive) |
| C[C@@H]1CN([C@H](C)CO)S(=O)(=O)c2ccc(-c3cccc(F)c3)cc2O[C@H]1CN(C)S(=O)(=O)c1ccc(F)cc1 | 54.4% (active) |
| C[C@H](CO)N1C[C@H](C)[C@H](CN(C)Cc2ccc(C(F)(F)F)cc2)OCCCC[C@H](C)Oc2ccc(NS(=O)(=O)c3ccc(Cl)cc3)cc2C1=O | 98.8% (active) |
| C[C@@H]1CN([C@@H](C)CO)S(=O)(=O)c2ccc(C#Cc3ccc(F)cc3)cc2O[C@H]1CN(C)C(=O)c1ccccn1 | 30% (inactive) |
| C[C@@H]1CN([C@H](C)CO)S(=O)(=O)c2ccc(C#CC3CCCC3)cc2O[C@@H]1CN(C)Cc1cccnc1 | 48.5% (active) |
| C[C@@H]1CN([C@H](C)CO)S(=O)(=O)c2ccc(C#Cc3ccncc3)cc2O[C@@H]1CN(C)S(=O)(=O)c1ccc(F)cc1 | 27.1% (inactive) |
| C[C@@H]1CN([C@@H](C)CO)C(=O)Cc2cc(NC(=O)C3CCCCC3)ccc2O[C@@H]1CN(C)Cc1ccc(C(=O)Nc2ccccc2N)cc1 | 37.8% (active) |
| CC(=O)N1CC[C@@H]2[C@H](CO)Nc3ccc(C#Cc4ccccc4F)cc3[C@@H]21 | -0.01% (inactive) |
| CCCNC(=O)N1[C@@H]2c3cccc(=O)n3C[C@H]1[C@H](CO)[C@H]2C(=O)NCC(F)(F)F | 19.4% (inactive) |
| CC(C)CC#Cc1ccc2c(c1)O[C@H](CN(C)Cc1ccccc1F)[C@@H](C)CN([C@@H](C)CO)S2(=O)=O | -3.93% (inactive) |
| COc1ccccc1C#Cc1ccc([C@@H]2[C@H](CO)N3CCCCN(C(=O)C4CCCC4)C[C@@H]23)cc1 | 53.5% (active) |
| Cc1ccccc1-c1ccc([C@H]2[C@H]3CN(S(=O)(=O)c4ccc(F)cc4)CCCCN3[C@H]2CO)cc1 | 12% (inactive) |
| Cc1ccc(S(=O)(=O)Nc2ccc3c(c2)C(=O)N([C@H](C)CO)C[C@H](C)[C@H](CN(C)Cc2ccc(Cl)c(Cl)c2)O3)cc1 | 17% (inactive) |
